Our source for the composite z-score and z-score values is PubChem BioAssay.

For assay [1], the system named is Plasmodium falciparum Sir2 (PF13_0152, Sir2A). The assay is described as follows: Plasmodium falciparum Sir2A binding compounds – biochemical, small-molecule microarray, 635 nm fluorescence, primary screen (AID 1098).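 Note: score merges spot fluorescence intensity with its signal-to-noise ratio.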 The settings on record: fluorescence 635 nm, higher = more signal.
The nature of assay [2]: probe aDKK1 binding to arrayed compounds – biochemical, biotinylated probe, 635/667 nm fluorescence, primary screen (AID 1099).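 Note: score merges 667nm spot fluorescence with signal to noise across triplicate slides.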 Conditions: small-molecule microarray, higher = more signal.
Assay [3] can be described thus: probe aCHRDL2 binding to arrayed compounds – biochemical, biotinylated probe, 635/667 nm fluorescence, primary screen (AID 1100). The settings on record: small-molecule microarray, higher = more signal.
The nature of assay [4]: change in splice reporter luminescence, either direction, cell-based, HEK293, spliceosome inhibition project, primary screen (AID 1101).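 Note: HEK293 cells carrying a splicing-competent luciferase reporter gene; test concentration not given here.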 The settings on record: HEK293 splicing luciferase reporter, 24 h, higher = more signal, called active from +8 up or from −8 down. (A reporter such as luciferase makes a cellular process visible.)
The target in assay [5] is Fibroblast growth factor 10 (Homo sapiens) (UniProt O15520). The assay is described as follows: compounds binding fibroblast growth factor 10 – biochemical, small-molecule microarray, 635 nm fluorescence, primary screen (AID 1102). The settings on record: FGF10 binding, fluorescence 635 nm, higher = more signal.
Fibroblast growth factor 10 (Homo sapiens), sequence (O15520 whole entry, looked up): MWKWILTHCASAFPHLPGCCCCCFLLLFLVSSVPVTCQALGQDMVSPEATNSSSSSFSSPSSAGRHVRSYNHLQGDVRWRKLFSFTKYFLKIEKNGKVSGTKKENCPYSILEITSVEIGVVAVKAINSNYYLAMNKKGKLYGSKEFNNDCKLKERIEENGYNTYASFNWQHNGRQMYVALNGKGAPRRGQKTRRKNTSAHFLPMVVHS
For assay [6], the system named is glycogen synthase kinase-3 (GSK3A per assay name; protocol says GSK3B). Kind of assay: compounds binding glycogen synthase kinase-3 – biochemical, small-molecule microarray, 635 nm fluorescence, GSK3A, primary screen (AID 1103). Note: the record names both GSK3A and GSK3B. The settings on record: fluorescence 635 nm, higher = more signal.
Assay [7] has as its target Epidermal growth factor receptor (Homo sapiens) (UniProt P00533). The assay is described as follows: compounds binding epidermal growth factor receptor – biochemical, small-molecule microarray, 635 nm fluorescence, primary screen (AID 1104).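 Note: score merges 667 nm emission intensity with spot signal to noise over triplicate slides.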 The settings on record: EGFR binding, higher = more signal.
Assay [8] addresses Follistatin-related protein 3 (Homo sapiens) (UniProt O95633). Kind of assay: compounds binding follistatin-related protein 3 – biochemical, small-molecule microarray, 635 nm fluorescence, primary screen (AID 1105).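 Note: score merges emission near 667 nm and signal to noise per printed spot across three slides.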 The settings on record: FSTL3 binding, higher = more signal.
Assay [9] addresses Dickkopf-related protein 1 (Homo sapiens) (UniProt O94907). The assay is described as follows: small molecules binding DKK1 protein – biochemical, small-molecule microarray, 635 nm fluorescence scan, primary screen (AID 1106).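 Note: score merges emission near 667 nm with signal to noise over three replicate slides.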 Conditions: higher = more signal.
The subject of assay [10] is Inhibin beta A chain (activin A). Kind of assay: small molecules binding activin A – biochemical, small-molecule microarray, 635 nm fluorescence scan, primary screen (AID 1107).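 Note: mouse activin A protein probed at 4.33 µg/mL on printed slides; score merges bound-protein fluorescence near 667 nm with spot signal-to-noise.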 Conditions: INHBA, higher = more signal.
The subject of assay [11] is Human papillomavirus type 1a protein E7 (residues 44-93). Kind of assay: small molecules binding HPV E7 44-93 – biochemical, small-molecule microarray, residues 44-93, 635 nm fluorescence, primary screen (AID 1108).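 Note: E7 fragment applied at 1 µg/mL in TBST for 1 h at 4 C; score combines spot fluorescence with its signal to noise ratio.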 The settings on record: fluorescence 635 nm, higher = more signal.
The nature of assay [12]: hepatitis C replication reporter changes, two-sided – Huh7 cells, luciferase reporter, HCV replication inhibitor project, primary screen (AID 1109).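 Note: huh7 hepatoma cells harbouring a luciferase neomycin HCV replicon reporter; luciferase luminescence as measure of HCV replicon replication; test concentration not given here.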 The settings on record: Huh7 HCV replicon luciferase reporter, 48 h; higher = more signal.
Assay [13] has as its target Left-right determination factor 2 (Homo sapiens) (UniProt O00292). Kind of assay: small molecules binding LEFTY2 protein – biochemical, small-molecule microarray, 635 nm fluorescence scan, primary screen (AID 1110). The settings on record: higher = more signal.
The target of assay [14] is Calmodulin-1 (Homo sapiens) (UniProt P0DP23). Kind of assay: small molecules binding calmodulin-1 with EGTA – biochemical, small-molecule microarray, Cy5-labelled CALM1, profiling panel (AID 1111).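 Note: labelled calmodulin applied in Tris saline Tween buffer holding calcium plus EGTA and DTT.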 The settings on record: Cy5-CALM1 binding fluorescence, higher = more signal.
Assay [15] shares this target. The assay is described as follows: small molecules binding Ca-loaded calmodulin-1 – biochemical, small-molecule microarray, Cy5-labelled CALM1, plus calcium, artefact control for SMM control-protein annotation, profiling panel (AID 1112).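 Note: score merges spot fluorescence with signal to noise from triplicate slides.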 The settings on record: Cy5-CALM1 binding fluorescence, higher = more signal.
The nature of assay [16]: probe aWnt5a binding to arrayed compounds – biochemical, biotinylated probe, 635/667 nm fluorescence, primary screen (AID 1113).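 Note: score merges 667 nm fluorescence intensity with signal-to-noise per printed feature.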 Conditions: small-molecule microarray, higher = more signal.
The nature of assay [17]: probe aShh binding to arrayed compounds – biochemical, biotinylated probe, 635/667 nm fluorescence, primary screen (AID 1114).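 Note: probe is biotin-labelled aShh protein from a stem cell growth factor screen; measures binding of labelled protein to compounds printed on the slide; score merges feature fluorescence at 667 nm with signal-to-noise.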 Conditions: small-molecule microarray, higher = more signal.
Assay [18] in a line: probe aNog binding to arrayed compounds – biochemical, biotinylated probe, 635/667 nm fluorescence, primary screen (AID 1115).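 Note: probe is biotinylated aNog protein used at 0.15 µg/mL for 1 h at 4 C; z-score combines 667 nm fluorescence of each spot with its signal to noise.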 Conditions: small-molecule microarray, higher = more signal.
Assay [19] has as its target Torsin-1A-interacting protein 1 (Homo sapiens) (UniProt Q5JTV8). Kind of assay: compound microarray binding of lysate hLAP1 – cell lysate, small-molecule microarray, COS7 lysate, 635/667 nm fluorescence, primary screen (AID 1116). Conditions: 635 nm fluorescence, higher = more signal.
The target of assay [20] is Alpha-bungarotoxin (Bungarus multicinctus) (UniProt P60615). The assay is described as follows: compounds binding labelled alpha-BTX control protein – biochemical, small-molecule microarray, Alexa647 label, 635/667 nm fluorescence, artefact control for SMM control protein annotation, profiling panel (AID 1117). Conditions: alpha-BTX-A647 binding fluorescence, higher = more signal.
Alpha-bungarotoxin (Bungarus multicinctus), sequence (P60615 whole entry, looked up): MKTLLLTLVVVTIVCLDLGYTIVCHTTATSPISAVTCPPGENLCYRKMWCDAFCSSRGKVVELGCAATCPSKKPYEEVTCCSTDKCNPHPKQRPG

Active and inactive are the calls of the source.

Left-right determination factor 2 (Homo sapiens), sequence (O00292 whole entry, looked up): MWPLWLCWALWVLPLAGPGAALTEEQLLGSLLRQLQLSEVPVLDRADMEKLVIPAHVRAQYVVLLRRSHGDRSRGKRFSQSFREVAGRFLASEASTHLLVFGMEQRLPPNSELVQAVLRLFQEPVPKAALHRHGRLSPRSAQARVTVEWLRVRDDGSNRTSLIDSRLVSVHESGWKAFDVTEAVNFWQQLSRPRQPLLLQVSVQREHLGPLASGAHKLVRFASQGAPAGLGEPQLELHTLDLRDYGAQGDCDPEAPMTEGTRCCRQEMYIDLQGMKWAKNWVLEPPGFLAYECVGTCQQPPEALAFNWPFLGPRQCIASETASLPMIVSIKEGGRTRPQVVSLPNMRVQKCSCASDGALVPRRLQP
Follistatin-related protein 3 (Homo sapiens), sequence (O95633 whole entry, looked up): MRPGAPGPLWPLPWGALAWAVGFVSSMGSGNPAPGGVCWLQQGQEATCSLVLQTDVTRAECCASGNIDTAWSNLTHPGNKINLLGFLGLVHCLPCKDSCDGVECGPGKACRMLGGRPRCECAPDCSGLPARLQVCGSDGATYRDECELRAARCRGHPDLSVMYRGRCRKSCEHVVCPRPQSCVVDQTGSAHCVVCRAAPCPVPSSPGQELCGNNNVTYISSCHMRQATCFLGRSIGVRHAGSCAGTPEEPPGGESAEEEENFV
Epidermal growth factor receptor (Homo sapiens), sequence (P00533 whole entry, looked up): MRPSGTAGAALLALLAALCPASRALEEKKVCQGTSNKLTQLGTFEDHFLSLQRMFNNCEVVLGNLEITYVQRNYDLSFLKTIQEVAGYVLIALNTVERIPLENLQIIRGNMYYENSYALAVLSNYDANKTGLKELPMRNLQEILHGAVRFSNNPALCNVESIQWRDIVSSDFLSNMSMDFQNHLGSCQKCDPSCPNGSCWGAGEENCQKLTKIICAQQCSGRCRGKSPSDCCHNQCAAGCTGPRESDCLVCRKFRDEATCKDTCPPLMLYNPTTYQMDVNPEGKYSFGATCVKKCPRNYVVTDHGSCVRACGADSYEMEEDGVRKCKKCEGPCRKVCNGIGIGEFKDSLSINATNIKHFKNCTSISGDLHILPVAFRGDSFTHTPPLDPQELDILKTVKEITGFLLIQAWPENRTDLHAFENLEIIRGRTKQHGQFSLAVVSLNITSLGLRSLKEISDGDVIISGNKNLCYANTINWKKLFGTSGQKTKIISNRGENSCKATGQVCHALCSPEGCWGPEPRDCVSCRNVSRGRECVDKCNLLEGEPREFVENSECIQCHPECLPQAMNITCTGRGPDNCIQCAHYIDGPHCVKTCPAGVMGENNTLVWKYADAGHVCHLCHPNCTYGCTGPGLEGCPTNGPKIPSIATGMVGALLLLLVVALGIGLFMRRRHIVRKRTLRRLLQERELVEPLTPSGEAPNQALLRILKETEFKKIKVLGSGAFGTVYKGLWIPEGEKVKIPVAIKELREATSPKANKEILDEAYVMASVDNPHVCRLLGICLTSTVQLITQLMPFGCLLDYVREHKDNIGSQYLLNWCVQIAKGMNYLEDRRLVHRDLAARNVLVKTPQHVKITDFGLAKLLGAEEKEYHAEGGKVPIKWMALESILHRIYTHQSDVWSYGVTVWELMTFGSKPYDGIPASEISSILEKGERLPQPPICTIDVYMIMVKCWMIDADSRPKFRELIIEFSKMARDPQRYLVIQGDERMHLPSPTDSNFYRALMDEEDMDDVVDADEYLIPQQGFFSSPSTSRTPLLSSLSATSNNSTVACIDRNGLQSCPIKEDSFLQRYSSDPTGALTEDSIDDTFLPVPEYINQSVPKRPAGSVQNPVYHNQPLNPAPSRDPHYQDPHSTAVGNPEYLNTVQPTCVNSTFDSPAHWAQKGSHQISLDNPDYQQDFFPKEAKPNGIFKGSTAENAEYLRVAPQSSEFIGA
Dickkopf-related protein 1 (Homo sapiens), sequence (O94907 whole entry, looked up): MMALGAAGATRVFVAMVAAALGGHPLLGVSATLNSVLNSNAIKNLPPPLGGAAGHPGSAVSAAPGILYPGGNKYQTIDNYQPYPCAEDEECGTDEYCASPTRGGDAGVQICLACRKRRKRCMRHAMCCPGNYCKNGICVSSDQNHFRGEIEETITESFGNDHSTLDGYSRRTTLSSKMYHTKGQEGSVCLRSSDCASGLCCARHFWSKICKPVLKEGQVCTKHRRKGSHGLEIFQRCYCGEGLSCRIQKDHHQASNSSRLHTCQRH
Torsin-1A-interacting protein 1 (Homo sapiens), sequence (Q5JTV8 whole entry, looked up): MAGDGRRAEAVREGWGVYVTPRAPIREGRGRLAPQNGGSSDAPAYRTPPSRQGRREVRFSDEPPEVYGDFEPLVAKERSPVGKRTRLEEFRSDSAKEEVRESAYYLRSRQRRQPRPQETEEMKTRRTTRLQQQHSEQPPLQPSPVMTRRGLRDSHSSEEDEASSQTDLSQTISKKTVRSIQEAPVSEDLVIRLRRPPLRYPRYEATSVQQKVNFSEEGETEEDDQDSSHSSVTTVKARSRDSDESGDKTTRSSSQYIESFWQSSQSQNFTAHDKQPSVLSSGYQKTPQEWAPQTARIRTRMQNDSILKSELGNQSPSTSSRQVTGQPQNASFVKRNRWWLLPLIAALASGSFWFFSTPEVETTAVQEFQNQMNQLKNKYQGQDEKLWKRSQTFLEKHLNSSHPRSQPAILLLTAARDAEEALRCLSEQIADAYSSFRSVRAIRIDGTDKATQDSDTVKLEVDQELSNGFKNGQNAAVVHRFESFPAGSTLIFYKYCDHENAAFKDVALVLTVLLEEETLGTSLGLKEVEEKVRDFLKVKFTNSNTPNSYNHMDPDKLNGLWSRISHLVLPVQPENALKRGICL

With `O=C1c2ccccc2[C@](Cc2ccccc2I)(C(=O)NCC(F)(F)F)[C@H](c2ccc(CO)cc2)N1Cc1ccccc1Cl`, the composite z-score in assay [1] was 1.4; in assay [2], -0.0951; in assay [3], 0.502; in assay [5], 0.588; in [6], 0.539; in [7], 0.0527. In addition, the composite z-score is 0.923 in assay [8]; -0.19 in assay [9]; 0.41 in assay [10]; 1.41 in assay [11]; -0.141 in [13]; 1.03 in assay [14]. Further, the composite z-score in assay [15] is 0.512; in assay [16], -0.0472; in assay [17] it was 0.0632; in assay [18] it was -0.239; in assay [19], 0.208; in assay [20], 0.918. For the same compound, the z-score was -0.504 (inactive) in assay [4] and -0.798 in assay [12].

Regarding `C=CC[C@]1(C(=O)NCCCOC)N=C(c2ccc(OCCCO)cc2)O[C@H]1c1ccccc1CN=[N+]=[N-]`, the composite z-score in assay [1] stood at 1.17; in assay [2], 1.45; in [3] it was 1.17; in [5], 0.944; in assay [6] it was 1.22; in assay [7], 0.0673. The composite z-score amounted to 0.612 in assay [8]; 0.496 in [9]; 1.21 in assay [10]; 0.091 in assay [11]; 0.593 in assay [13]; 2.12 in assay [14]. The composite z-score in assay [15] is 0.988; in assay [16], 0.0509; in [17], 0.228; in [18], 1.53; in [19] it was 1.95; in [20], 1.14. The z-score was 0.822 (inactive) in [4] and -2.09 in assay [12].

As for `CC[C@@H]1C=C(C(=O)O)[C@H](c2ccc(Br)cc2)N1S(=O)(=O)c1ccc(C)cc1`, the composite z-score in [1] stood at 0.118; in [2], 0.495; in [3], 0.882; in assay [5], 0.102; in assay [6] it was 0.268; in assay [7] it was 0.444. Moreover, the composite z-score was 0.563 in [8]; -0.235 in assay [9]; 1.11 in assay [10]; 0.618 in assay [11]; -0.124 in [13]; 1.17 in [14]. Further, the composite z-score in [15] is 0.244; in assay [16], -0.154; in assay [17] it was -0.0769; in assay [18] it was 0.581; in assay [19], 0.532; in assay [20], 0.535. For the same compound, the z-score is 1.28 (inactive) in assay [4] and -0.832 in [12].

On to `CN1C(=O)C2C=CC(C(O)c3ccc([N+](=O)[O-])cc3)N(N3CCCCC3)C2C1=O` (stereo not given), for which the composite z-score came to 1.41 in [1]; 0.193 in assay [2]; 0.956 in assay [3]; 0.941 in [5]; 0.964 in [6]; 0.4 in assay [7]. Moreover, the composite z-score was 0.832 in assay [8]; -0.0607 in assay [9]; 1.23 in assay [10]; 1.33 in [11]; 0.169 in [13]; 1.42 in assay [14]. In addition, the composite z-score in assay [15] is 0.0877; in [16], 0.0913; in assay [17], 0.108; in assay [18], 1.59; in assay [19], -0.0204; in assay [20], 1.08. For the same compound, the results for the z-score in assay [4] and in assay [12] were 0.943 (inactive) and 0.702, respectively.

Take `CC1CC/C=C\[C@H]2OC34C=CCN(Cc5ccccc5)C(=O)[C@H]3N(CCCO)C(=O)[C@@H]4C2C(=O)O1` (stereo not given in full): the composite z-score in [1] is 0.881; in assay [2] it was -0.307; in [3] it was 0.45; in assay [5], -1.14; in assay [6], -0.657; in assay [7], -0.574. Also, the composite z-score in assay [8] is -1.07; in [9], -0.538; in [10], -0.192; in assay [11] it was -0.537; in assay [13] it was -2.03; in [14], -0.226. Besides, the composite z-score in [15] was 0.876; in assay [16] it was -0.202; in assay [17] it was -0.449; in assay [18], 0.0522; in assay [19] it was -0.0302; in assay [20], -0.973. The z-score in assay [4] was -0.0477 (inactive); in assay [12], -1.29.

For the compound `COC(=O)[C@@]1(Cc2ccc(OC)cc2)[C@H]2c3cc(C(=O)N4CCCC4)n(CCN4CNCC4=O)c3C[C@H]2CN1C(=O)c1ccccc1`, the composite z-score was 1.8 in assay [1]; 2.4 in assay [2]; 1.41 in assay [3]; 1.03 in assay [5]; -0.16 in assay [6]; 0.656 in assay [7]. For the same compound, the composite z-score in assay [8] was -0.711; in assay [9], -0.462; in assay [10], 0.949; in assay [11] it was 0.218; in assay [13] it was -0.0543; in assay [14], 1.14. In addition, the composite z-score is 0.751 in assay [15]; 1.19 in assay [16]; 2.77 in assay [17]; 2.43 in [18]; 1.11 in assay [19]; -0.169 in assay [20]. For the same compound, the values for the z-score in assay [4] and in assay [12] were 0.908 (inactive) and -0.0994, respectively.
